Only some compounds are listed: those with a hit (about 17% of all), similar ones and a draw of the others.
DT40 TDP1 CPT: DT40-hTDP1 cell growth loss with CPT | hit rate 12% among 420,000 | Potency, µM (highest dose often 46.2 µM), without a hit: top-dose activity change, negative = growth inhibition, hits mostly inhibitors | chicken DT40 Tdp1-/-;hTDP1 cells + 20 nM CPT, ATP luminescence, 48 h; also: % is scaled to controls: 0 for no effect and ±100 for the full control effect; nearly all actives have a fitted effect of over 55% in size
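Chicken DT40 Tdp1-/- cells complemented with human TDP1, 400 cells/well, exposed to compounds plus 20 nM camptothecin for at least 48 h at 37 C; viability read as ATP content by CellTiter-Glo luminescence.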
HT1080-NT tox: kills 2HG-producing HT-1080-NT fibrosarcoma cells; HT-1080-NT fibrosarcoma viability, CellTiter-Glo ATP luminescence, 48 h; Potency, µM (series often up to 46.1 µM), for inactives: top-dose activity, negative = less viability, actives largely listed as cytotoxic; hit rate 1.6% among 360,000; AID 686970;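 also: NT is the 2HG producing partner of a matched IDH1 knockdown line; 0% = DMSO-treated cells and -100% = media-only wells without cells; nearly all actives have a fitted effect of over 55% in size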
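750 cells/well, RPMI + 5% FBS; 2 h settle, compound pin-transfer, 48 h at 37 degrees C. CellTiter-Glo 10 min RT, luminescence. Normalized to DMSO and media-only wells.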
HepG2 viability: kills HepG2 cells in TGF-b inhibitor counter-screen. HepG2 CAGA-GFP viability, ATP luminescence, 18 h. hit rate 0.76% among 410,000. Potency, µM (series often up to 46.1 µM), for inactives: at the highest dose activity change, negative = cytotoxicity, hits mostly cytotoxic. AID 588856
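HepG2 CAGA-GFP cells (1000/well, DMEM with 1% FBS) received compound, then TGF-beta at 500 pg/mL final, and were incubated 18 hours at 37 degrees C. Viability was read by CellTiter-Glo luminescence. Media-only wells were set as complete cell-killing and DMSO as no toxicity.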
TGFb inhibitor: blocks TGF-b signaling. HepG2 CAGA-GFP TGF-b/SMAD3 reporter, GFP fluorescence, 18 h; TGF-beta stimulated, 500 pg/mL final. Potency, µM (highest dose often 46.1 µM), for the others: top-dose activity, negative = inhibition, actives largely listed as inhibitors. hit rate 1.2% among 410,000; also: % is scaled to controls: 0 for no effect and ±100 for the full control effect; nearly all actives have a fitted effect of over 65% in size
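Read-out: total well GFP (ex488/em500-530) summed from mean per-cell fluorescence. Cells: HEPG2 CAGA-GFP, 1% FBS DMEM, 18 h at 37 degrees C with 500 pg/mL final TGF-beta. Unstimulated wells served as the full-inhibition control; stimulated DMSO wells = 0%.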
TDP1 cell noCPT: qHTS for Inhibitors of human tyrosyl-DNA phosphodiesterase 1 (TDP1): qHTS in cells in absence of CPT; DT40 Tdp1-/- hTDP1 cells, no CPT, ATP luminescence, 48 h; Potency, µM (titrated, usually from 46.2 µM), without a hit: top-dose activity change, negative = growth inhibition, hits mostly inhibitors; hit rate 15% among 420,000; AID 686978, 2013; also: % is scaled to controls: 0 for no effect and ±100 for the full control effect; nearly all actives have a fitted effect of over 55% in size
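Luminescent ATP content (CellTiter-Glo) served as the growth readout. Knockout chicken DT40 cells expressing human TDP1 were exposed to compounds without camptothecin for a minimum 48 hr at 37 °C.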
HT1080 IDH1KD tx: HT-1080 IDH1 knockdown cell toxicity (counter line) | HT-1080 IDH1 knockdown viability, ATP luminescence, 48 h | hit rate 2% among 360,000 | Potency, µM (series often up to 46.1 µM), inactives show top-dose activity, negative = toxicity, most hits filed as cytotoxic;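 also: 0% = DMSO wells and -100% = cell-free medium wells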
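HT-1080-IDH1KD cells (IDH1 knocked down), 750/well in RPMI with 5% FBS, treated with compound 48 h at 37 degrees C. Viability by CellTiter-Glo luminescence, normalised to DMSO and no-cell wells; concentration-response curves classed.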
* marks the source's active call; other numbers are inactive results; ? = inconclusive; / = not tested or not shown. Calls follow the shape of the dose curve; as a rule, active = well fitted curve in the direction sought with a large enough effect; inconclusive = small, poorly fitted or top-dose-only effect, or another doubt; inactive = no such curve, though single readings can be large; an effect the other way counts as inactive or inconclusive. Potency is read from the fitted curve at half-maximal effect.

SMILES	DT40 TDP1 CPT	HT1080-NT tox	HepG2 viability	TGFb inhibitor	TDP1 cell noCPT	HT1080 IDH1KD tx
O=C(O)/C=C/C(=O)Nc1ccccc1-c1ccccc1NC(=O)/C=C/C(=O)O	0.5%	21.0%	-1.7%	-2.3%	-13.0%	18.7%
COc1ccccc1-c1cc(C(F)(F)F)nc(S(=O)(=O)CCCC(=O)Nc2cc(Br)ccc2O)n1	-16.1%	/	-28.3%	-26.8%	-18.7%	/
CC(=O)N1CCN(C(=O)CC2OC(=O)c3ccccc32)CC1 (stereo not drawn)	8.2µM*	0.3%	1.4%	?	11.6µM*	3.9%
O=C(O)[C@H]1CN(C/C=C/P(=O)(O)O)CCN1	6.8%	/	/	/	1.3%	/
C[C@H]1CN([C@@H](C)CO)C(=O)Cc2cc(NC(=O)CCC(F)(F)F)ccc2O[C@H]1CN(C)S(C)(=O)=O	12.3%	10.8%	-4.8%	6.1%	3.0%	10.2%
C=C(C)CN1CCN(S(=O)(=O)c2ccc(C)c(N(C)S(=O)(=O)c3ccc(C)cc3)c2C)CC1	23.1µM*	-2.6%	0.3%	?	10.3µM*	-0.4%
NC1=NC[C@@H](Cc2ccc(O)cc2)N1CCc1cccc2ccccc12	18.4µM*	-10.0%	-3.0%	1.9%	?	0.6%
CC1(Cc2cc(Cl)ccc2C(F)(F)F)C(=O)Nc2c(Cl)cccc21 (stereo not drawn)	?	?	-4.6%	-7.6%	13µM*	?
COc1ccc2cc(C(=O)Nc3ccc(Cl)cc3)sc(=O)c2c1OC	-9.7%	11.3%	21.9%	24.0%	?	11.6%
Cc1ccc(C)c(OCC(=O)N/N=C/c2ccc(N3CCOCC3)cc2)c1	?	-0.3%	-2.9%	-11.0%	?	-0.8%
COc1cccc(-c2noc(-c3cc4ccccc4oc3=O)n2)c1OC	-7.9%	/	-19.7%	2.0%	-15.2%	/
Cc1nc2ccc(C(=O)NCCc3c[nH]c4ccccc34)cn2c1N(C)C(=O)CCc1ccccc1	23.1µM*	0.9%	-57.2%	4.2%	23.1µM*	-18.1%
COc1ccc(-c2cc(=O)n(-c3nc4ccccc4[nH]3)[nH]2)cc1	35.5µM*	22.4µM*	-45.1%	-4.9%	-78.0%	?
CC(C)NS(=O)(=O)c1ccc(Br)c(C(=O)OC(C)C(=O)NC2CCCCC2C)c1 (stereo not drawn)	-14.5%	-1.5%	-14.7%	-14.4%	?	-6.2%
COc1ccc2nc(Nc3nc(C)c(C(C)=O)s3)sc2c1	?	-21.8%	-26.2%	?	16.4µM*	?
O=C(C1CCCN(c2ncnc3c2nc2n3CCCCC2)C1)N1CCN(c2ccccc2)CC1 (stereo not drawn)	?	12.3%	-3.1%	4.2%	2.06µM*	0.0%
Nc1nc2ccccc2n1CCOc1ccccc1Cl	?	?	-76.9%	?	25.9µM*	?
Cc1cccc(Cn2nnc3c(=O)[nH]c(C4CCCN(C(=O)c5ccc(C(C)(C)C)cc5)C4)nc32)c1 (stereo not drawn)	?	/	-111.1%	?	20.6µM*	/
Cc1cc(C)c2c(=O)cc(CSc3nnc(COc4ccccc4C)n3C)[nH]c2c1	?	/	5.6%	-0.4%	?	/
CCC(=O)c1ccc(OC)c(OC)c1OCc1ccccc1	-3.5%	-0.7%	-25.0%	-0.5%	?	-1.6%
COC(=O)C1=C(C)N(Cc2ccccc2)C(=O)N[C@H]1c1cccc(F)c1	-17.7%	-2.6%	1.0%	-19.1%	-27.2%	-3.4%
CCOc1ccc(CNC(=O)c2ccc3nc(Cc4ccc(OC)cc4)oc3c2)cc1OC	18.4µM*	/	-1.4%	-24.0%	13µM*	/
CCOC(=O)CSc1nc2sc3c(c2c(=O)n1C1CCCCC1)CCN(C)C3	?	-23.7%	-15.2%	-13.5%	29.1µM*	-27.0%
O=[N+]([O-])c1ccccc1CNCCCCCO	3.7%	15.5%	3.3%	0.3%	3.2%	17.3%
COc1cccc(-c2cncnc2NCc2cnc(C)cn2)c1	4.61µM*	/	/	/	3.66µM*	/
SMILES	DT40 TDP1 CPT	HT1080-NT tox	HepG2 viability	TGFb inhibitor	TDP1 cell noCPT	HT1080 IDH1KD tx
Cc1ccccc1N(C)C(=O)C1CCCN(c2ncnc3c2nc2n3CCCCC2)C1 (stereo not drawn)	?	12.3%	3.8%	-0.7%	23.1µM*	12.0%
Cc1cccc(Nc2nc(Nc3cccc(C)c3)nc(N3CCOCC3)n2)c1	14.6µM*	/	-32.0%	?	9.2µM*	/
CCCn1c2ccccc2c2cnn(CC(=O)Nc3cc(OC)c(OC)c(OC)c3)c(=O)c21	?	/	-8.1%	?	?	/
CCN(CC)CCn1c(=N)n(CC(O)COc2ccccc2C)c2ccccc21 (stereo not drawn)	8.2µM*	/	-100.8%	/	2.59µM*	/
Cc1ccc(OCC(O)CN2CCOCC2)c(C)c1 (stereo not drawn)	-11.1%	0.0%	-1.9%	-10.3%	-16.0%	1.7%
CCCCc1ccc2nc(NC(=O)OC)[nH]c2c1	0.0718µM*	/	/	/	0.057µM*	/
CCOc1cc(-c2ccc(OC(=O)c3ccccc3)c(OC)c2)cc(=O)c2c(C)oc(C)c12	6.51µM*	/	-5.6%	3.5%	5.8µM*	/
Cc1ccc(OCCN2C(=O)c3ccccc3C2=O)c(C)c1	25.2%	7.4%	-16.0%	?	-8.2%	1.7%
COc1ccc(C(=O)Nc2ccc3oc(-c4cccc(Cl)c4)cc(=O)c3c2O)cc1	-28.1%	-17.3%	-30.2%	-4.9%	?	?
Cn1c(C(C#N)C(=O)c2sc3ccccc3c2Cl)nc2ccccc21 (stereo not drawn)	?	?	-34.6%	-28.8%	16.4µM*	?
COc1ccc(Cc2nc3ccc(C(=O)NCCc4ccc(OC)c(OC)c4)cc3o2)cc1	?	/	-13.5%	?	?	/
Cc1oc2ncn(CC(C)C)c(=O)c2c1C(=O)NCc1cccc(Cl)c1	16.4µM*	/	-4.0%	-2.2%	16.4µM*	/
O=C(NC(c1ccc(-c2ccccc2)cc1)c1cnccn1)C1CCN(Cc2ccc3c(c2)OCO3)CC1 (stereo not drawn)	5.8µM*	13µM*	-93.2%	?	5.17µM*	10.3µM*
O=C(Nc1ccncc1)Nc1ccc(Cl)cc1Cl	18.4µM*	-2.5%	-18.0%	-18.1%	?	-20.5%
COc1ccc(-c2csc3ncnc(Nc4ccc(OC)c(OC)c4)c23)cc1	?	/	-41.1%	10µM*	8.2µM*	/
OC(Br)C(O)C(O)N1CCCc2ccccc21 (stereo not drawn)	-2.3%	/	-9.6%	-22.3%	-7.3%	/

Source: PubChem
